# D2 ag-1: agonists of human D2 dopamine receptor (beta-arrestin); 0.084% of 360,000 active; AID 624465; DiscoveRx PathHunter D2 beta-arrestin, luminescence, 90 min; 100% = 57 uM dopamine signal; activation, % (no concentration beside the values); P14416; in the data active = activation above about 40%; inconclusive = between about 15% and that limit
# Target sequence (P14416 whole entry, looked up): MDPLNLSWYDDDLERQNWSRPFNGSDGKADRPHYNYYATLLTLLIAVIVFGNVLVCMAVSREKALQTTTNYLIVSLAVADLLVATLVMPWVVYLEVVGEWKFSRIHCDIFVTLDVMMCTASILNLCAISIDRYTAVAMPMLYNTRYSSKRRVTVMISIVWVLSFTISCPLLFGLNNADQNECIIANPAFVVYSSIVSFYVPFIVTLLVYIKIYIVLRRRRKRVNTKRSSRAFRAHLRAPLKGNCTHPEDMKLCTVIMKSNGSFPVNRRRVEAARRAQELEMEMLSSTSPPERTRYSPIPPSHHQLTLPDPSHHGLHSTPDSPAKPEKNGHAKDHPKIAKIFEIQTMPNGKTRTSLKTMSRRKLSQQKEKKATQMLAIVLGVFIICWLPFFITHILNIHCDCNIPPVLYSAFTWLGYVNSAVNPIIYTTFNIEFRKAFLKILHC
#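 Agonist mode: compounds alone added to overnight-plated D2 PathHunter cells for 90 min at 37 C, with 57 uM final dopamine (EC100) defining full response. Beta-arrestin recruitment detected by chemiluminescent reagent, read after 1 h at ambient temperature.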
# D2 PAM-1: D2 dopamine receptor (human) potentiation. P14416. HEK293 T-REx D2, calcium flux, EC20 dopamine potentiation. potentiation, % at 10 µM. 0.34% of 340,000 active. AID 485347;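 active = potentiation over 3 SD above the plate norm, cut at about 30% in these data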; note: 0% is about no effect
#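 Potentiation of an EC20 dopamine calcium response measured kinetically over 180 s, after a preceding 180 s compound-only read flagging agonists. Cells: inducible Hek293 Trex D2 line, 4000/well, cultured overnight at 30 C before dye loading.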
# D2 PAM-2: positive allosteric modulators of human D2 dopamine receptor; potentiation, % (test concentration not listed); DiscoveRx D2 beta-arrestin cells, luminescence, 90 min; 100% = 57 uM dopamine signal; 0.23% of 360,000 active; in the data active = potentiation above about 50%; inconclusive = mostly about 30% to 49%
#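 D2 cells co-treated with compound plus 50 nM dopamine (EC20) for 90 min at 37 deg C to detect potentiation. Beta-arrestin recruitment was read as enzyme-fragment luminescence after 1 h at ambient temperature. Full response was set by 57 uM dopamine.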
# D2 ag-2: activates the human D2 dopamine receptor. P14416. HEK293 T-REx D2 cells, calcium flux agonist mode. activation, % at 2 µM. 0.53% of 340,000 active. AID 485358;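 active = activation over 3 SD above normal in the single-dose calcium agonist read, cut at about 30% in these data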; note: 0% is about no effect
#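 Agonism scored from kinetic calcium signal (1 read/sec, 180 s) following compound pin transfer, after a 10 s baseline. Cells: HEK293 Trex line expressing inducible D2 receptor coupled to calcium, dye-loaded after overnight culture at 30 C.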
# D2 antag: D2 dopamine receptor (human) antagonism; P14416; HEK293 TREx D2 cells, calcium flux, dopamine EC80; inhibition, % at 10 µM; 2% of 340,000 active; in the data active = inhibition above about 30%; inactive = below that, where a call was filed; note: 0% is about no effect
#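 Tetracycline-induced HEK293 T-REx cells expressing D2 force-coupled to calcium signalling were dye-loaded, exposed to compound for 180 s, then challenged with an EC80 of dopamine; calcium flux was followed kinetically for a further 180 s.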
# The depositor's hits bear a star; u = inconclusive; x = no result given. Only some compounds are listed: those with a hit (about 2.4% of all), similar ones and a draw of the others.
SMILES,D2 ag-1,D2 PAM-1,D2 PAM-2,D2 ag-2,D2 antag
Cc1nc2nc(SCC(=O)NCCCN3CCCCCC3)nn2c(C)c1Cc1ccccc1,-3.9,5.3,-10.5,-0.3,-6.3
O=C(Nc1ccccc1C(=O)OCc1cc(=O)n2ccsc2n1)c1cccc(F)c1,x,10.0,x,1.0,x
O=C(c1cnn2cccnc12)N1CCN(Cc2ccc3c(c2)OCO3)CC1,-1.7,-3.7,-5.0,17.7,-5.5
CCCCC1CCC(C(=O)N2CC(=O)Nc3ccc(C)cc3C2c2ccc(F)cc2)CC1 (stereo not given),x,18.9,x,0.0,x
CCOC(=O)c1c(C)oc2c1c(C(c1cccnc1)N1CCCCC1)c(O)c1ccccc12 (stereo not given),u,-3.3,102.5*,0.4,-1.6
O=C(NC1CCCCC1)c1ccc(-c2ccccc2[N+](=O)[O-])o1,1.9,-22.7,-18.2,-1.1,59.5*
O=c1c2ccc(Cl)cc2[nH]c(=S)n1CCCN1CCOCC1,-4.9,-19.6,-17.9,0.3,33.5*
CCOc1ccc(/C=N/n2c(-c3ccccc3)n[nH]c2=S)cc1,u,-8.4,-0.8,-1.8,41.2*
COc1ccccc1-c1ccc(/C=C2\C=CC(=O)O2)o1,-1.5,-6.4,-5.1,66.3*,-12.0
CCN1C(=O)C(CC(=O)Nc2ccc(OC)cc2)N(CCCN2CCN(c3ccc(F)cc3)CC2)C1=S (stereo not given),14.2,x,6.5,-0.5,57.4*
CCc1cccc(C)c1NC(=O)CCS(=O)(=O)c1ccc2c(c1)oc(=O)n2C,x,-10.8,x,-1.3,x
O=C(Cn1c2[n+](c3ccc(C(F)(F)F)cc31)CCCCC2)c1ccc2c(c1)OCCO2,-8.4,-22.7,-12.5,0.1,21.3
CCN(CC)c1ccc(NC(=O)c2c(OC)cccc2OC)c(C)c1,-2.4,-10.9,-2.1,0.6,33.6*
CCN1C(=O)CSc2ccc(C(=O)NCCCN3CCOCC3)cc21,-1.9,-7.4,-10.3,35.3*,-1.4
COc1ccc(C(=O)NCCn2cc(SCC(=O)NCCc3ccc(OC)c(OC)c3)c3ccccc32)cc1,x,3.2,x,-0.2,x
CCC(Oc1ccc(F)cc1)C(=O)Nc1nc(-c2ccc(F)cc2)ns1 (stereo not given),x,-19.4,x,x,x
CCCCn1nnc(NC(=O)c2ccc(-c3ccccc3[N+](=O)[O-])o2)n1,-3.9,-27.5,-6.9,-1.6,51.7*
CCN1CCN(C(=O)Cn2ncc3c4ccccc4n(Cc4c(C)cc(C)cc4C)c3c2=O)CC1,x,0.5,x,-0.8,x
CCOC(=O)Nc1ccc2c(c1)nc(CN1CCCCC1)n2C,x,-26.3,x,-0.1,30.8*
COCCOC(=O)c1c(C)oc2ccc(OCc3ccccc3)cc12,-5.1,15.5,-4.6,0.4,64.5*
CC(c1n[nH]c(=S)n1-c1ccccc1)N1CCCCC1 (stereo not given),1.8,-7.3,1.6,0.7,70.7*
OC(CNCc1ccccc1)c1ccccc1 (stereo not given),-3.8,-12.3,-6.1,0.5,5.8
COc1ccc(-n2nnnc2-c2cccc(OC)c2)cc1,-0.5,-2.4,11.6,0.4,35.6*
CCOc1ccc(NC(=O)CSc2nnc(C3CC3)n2C)cc1S(=O)(=O)N1CCCCC1,-0.3,-5.5,2.6,0.0,43.8*
O=S(=O)(c1ccc(N=C2NN=C(c3cc(F)ccc3F)CS2)cc1)N1CCOCC1,-3.2,30.1*,15.5,0.0,17.9
Cc1ccc2c(c1C)NC(=O)CC2c1ccc(Cl)cc1Cl (stereo not given),x,1.2,x,9.8,x
CC(C)(C)c1ccc(C(=O)Nc2c3c(nn2C(C)(C)C)CS(=O)(=O)C3)cc1,-3.2,-9.1,-4.4,1.1,-3.3
COc1ccc(/C=C(\NC(=O)c2ccccc2)C(=O)NC2CCCCC2)cc1,x,-0.1,x,x,x
N#CC1=C(N)N2C(=C(C#N)C1c1cccc(Br)c1)Nc1ccccc12 (stereo not given),5.1,-6.9,4.8,10.6,39.4*
COc1ccc(NC(=O)Cn2c(=O)n(Cc3ccccc3Cl)c(=O)c3cc(OC)c(OC)cc32)cc1OC,x,0.7,x,-1.7,x

# Bioassay records: PubChem BioAssay, National Center for Advancing Translational Sciences (NCATS)
